Only some compounds are listed: those with a hit (about 3.9% of all), similar ones and a draw of the others.
DRV1 agonist = GPR32 (DRV1) agonism, beta-arrestin recruitment; O75388; CHO-K1 GPR32 beta-arrestin PathHunter luminescence, 90 min; zero percent set by DMSO-only wells; activation, % at 76.9 µM; actives 2.5% (n = 48,000);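 active = activation of at least 60% and not above a set upper limit, about 1 call in 100 departs from these limits; inconclusive = activation of 40% to 60%, or above that upper limit; inactive = activation under 40%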; also: 0% is about no effect
Target sequence (O75388 whole entry, looked up): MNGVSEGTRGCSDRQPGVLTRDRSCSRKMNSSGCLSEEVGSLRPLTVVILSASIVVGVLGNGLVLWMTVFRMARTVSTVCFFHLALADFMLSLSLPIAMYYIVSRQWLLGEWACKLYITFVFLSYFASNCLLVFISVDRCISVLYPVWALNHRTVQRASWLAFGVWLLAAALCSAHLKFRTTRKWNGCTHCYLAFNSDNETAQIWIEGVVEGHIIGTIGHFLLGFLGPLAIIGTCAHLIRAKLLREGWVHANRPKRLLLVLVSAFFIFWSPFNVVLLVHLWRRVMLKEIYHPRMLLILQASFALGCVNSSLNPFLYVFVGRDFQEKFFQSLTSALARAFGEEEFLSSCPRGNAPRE
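Using DMSO wells as EC0, agonist-induced signal was taken as chemiluminescence from beta-Gal reconstituted upon beta-arrestin recruitment to GPR32 in CHO-K1 cells after 90 min compound treatment.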
SKOV3 invasion = ovarian cancer metastasis inhibition, 3D TME model. AID 1963576. Potency, µM (highest dose often 45.8 µM), without a hit: top-dose activity change, negative = inhibition, usual class: inhibitors. actives 0.1% (n = 46,000). SKOV3ip1-GFP adhesion/invasion on 3D omental model, fluorescence;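 also: potency is read from the fitted curve at half-maximal effect; plate controls were DMSO wells for no effect and tomatine positive control wells for full effect; nearly all actives have a fitted effect of over 65% in size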
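Adhesion/invasion was scored as fixed GFP-labeled SKOV3ip1 cell counts (488/509 nm), normalized to DMSO and tomatine controls. Cancer cells in serum-free medium, with four compound doses (0.36-46 umol/L), sat 2 hr at RT then 16 hr at 37 C on a 48 hr fibroblast/mesothelial/ECM culture.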
FH mod = Identification of activators of human fumarate hydratase by quantitative high-throughput screening; FH coupled MDH/diaphorase resazurin fluorescence, 15 min; Potency, µM (titrated, usually from 79.9 µM), for inactives: top-dose activity change, negative = inhibition, hits mostly inhibitors; actives 0.22% (n = 54,000); AID 1347055, 2019; Fumarate hydratase, mitochondrial (Homo sapiens), P07954; also: potency is read from the fitted curve at half-maximal effect; % is scaled to controls: 0 for no effect and ±100 for the full control effect; the screen sought activators but most active calls are inhibition curves; nearly all actives have a fitted effect of over 45% in size
NTMT1 inh = blocks human N-terminal methyltransferase 1 activity; Q9BV86; NTMT1 MTase-Glo SAH luminescence, purified enzyme; Potency, µM (top dose mostly 114 µM), for the others: at the top dose activity change, negative = inhibition, usual class: inhibitors; actives 2.5% (n = 59,000);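 also: potency is read from the fitted curve at half-maximal effect; plate controls were DMSO vehicle for no effect and no enzyme for full effect; nearly all actives have a fitted effect of over 65% in size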
Target sequence (Q9BV86 whole entry, looked up): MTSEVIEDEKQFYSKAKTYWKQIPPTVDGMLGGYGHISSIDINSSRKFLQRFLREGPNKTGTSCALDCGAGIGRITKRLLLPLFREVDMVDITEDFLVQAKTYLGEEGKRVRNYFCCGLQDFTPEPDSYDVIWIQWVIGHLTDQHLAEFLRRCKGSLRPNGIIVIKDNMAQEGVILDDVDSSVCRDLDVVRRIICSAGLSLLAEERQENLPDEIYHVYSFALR
Starred values were filed as active, the others as inactive; i = inactive; u = inconclusive; x = no result shown; ! = not active in a repeat; [ ] = another dose, or the depositor's remark. Unless noted, calls follow the shape of the dose curve; as a rule, active = well fitted curve in the direction sought with a large enough effect; inconclusive = small, poorly fitted or top-dose-only effect, or another doubt; inactive = no such curve, though single readings can be large; an effect the other way counts as inactive or inconclusive.

SMILES	DRV1 agonist	SKOV3 invasion	FH mod	NTMT1 inh
CS/C=C/C(=O)O[C@@H]1CCC2=CC(=O)C(=C(C)C)C[C@]2(C)[C@H]1C	x	x	2%[53.3 µM]	-6%[29.8 µM]
Cc1cccc(NC(=O)Cn2c(=O)oc3cc(S(=O)(=O)NCc4ccccc4)ccc32)c1	65*	3%	-16%	2%
CCc1ccc(/C=C2/SC(=S)NC2=O)cc1	7	x	16µM*	-3%
C=CCc1ccccc1OCCSc1nc(-c2ccc(C(C)(C)C)cc2)nc2cc(=O)[nH]n12	-2	u	x	x
Oc1cccc(Nc2cc(-c3ccccc3)ncn2)c1	-1	3%	-4%	40µM*
Cc1ccc(-c2nc(-c3cc4cccc(OCc5cccc(F)c5)c4oc3=O)no2)cc1	82*	i	-5%	-11%
COc1ccc(OC)c(NC(=O)c2c(NCc3ccc(C)o3)sc3c2CCCCC3)c1	-19	u	2%	u
CCN(CC)CCOc1ccc(Nc2ncc3cc(-c4c(Cl)cccc4Cl)c(=O)n(C)c3n2)cc1	x	-25%	-14%[53.3 µM]	79µM*!
Cn1ccc2c(OCC(=O)NCc3ccc(F)cc3)cccc2c1=O	68*	i	-8%	-7%
CC(C)(C)c1ccc(OCCSc2nc(-c3cccs3)nc3cc(=O)[nH]n23)cc1	68*	-6%	x	x
O=C(CSc1ncc(CO)n1Cc1ccccc1)Nc1ccc(C(F)(F)F)cc1	118*	i	-24%	14%
O=c1cc[nH]c(=S)[nH]1	68*	x	-15%[53.3 µM]	u
CNc1ccc([N+](=O)[O-])c(Nc2ccc3[nH]ncc3c2)n1	x	x	-5%	-1%[57.5 µM]
CC(C)(C)Nc1nc(Nc2ccc(C(N)=O)cc2)cc(N)c1C#N	x	x	-17%	-2%[57.5 µM]
CCc1cc2c(=O)c(-c3nc4ccccc4s3)coc2c(CN2CCCCC2)c1O	x	x	u	7%[29.8 µM]
O=C(Nc1ccc(-c2nc3ccccc3[nH]2)cc1)c1ccc2cc[nH]c2c1	x	x	x	-16%
O=C(CS(=O)(=O)c1cccc2nsnc12)N1CCN(c2cccc(C(F)(F)F)c2)CC1	88*	i	-8%	7%
CCCCCCCCCCCCCCCC[N+](C)(C)CC	-7	x	-4%[53.3 µM]	25µM*
C[C@@H](O)[C@H](N)C(=O)N1CCC[C@H]1C(=O)N1CCC[C@H]1C(=O)N[C@H](C(N)=O)[C@@H](C)O	x	x	-2%[13.5 µM]	35%[12.6 µM]
CCc1ccc(NS(=O)(=O)c2ccc3[nH]cc(C(=O)NC4CCCC4)c(=O)c3c2)cc1	u	i	u	u
Cc1cc(N[S+](=O)([O-])c2cc3c(cc2Cl)NC(=O)CO3)ccc1Cl	x	x	x	-5%
O=S(=O)(Nc1nc2ccccc2s1)c1ccc(NCc2ccc(Br)cc2O)cc1	x	x	x	28µM*
COc1cccc(CNC(=O)Cn2c(=O)oc3cc(S(=O)(=O)N4CCCCCC4)ccc32)c1	76*	-3%	-6%	u
CC1=CC(=O)c2ccccc2C1=O	62*	u	u	u
Cc1oc(-c2ccccc2)nc1CNS(=O)(=O)c1ccc(Cl)cc1	115*	-7%	-8%	6%
SMILES	DRV1 agonist	SKOV3 invasion	FH mod	NTMT1 inh
CCOC(=O)C1CCN(S(=O)(=O)c2cc(-c3cc(C)no3)ccc2OC)CC1	-11	i	-14%	89µM*
Cc1ccc(S(=O)(=O)NCCc2csc3nc(-c4ccccc4F)nn23)cc1C	105*	1%	-1%	10%
CCc1ccccc1NC(=O)Cn1c(=O)oc2ccccc21	-6	11%	-6%	2%
CN1CCC(Nc2ncc3ncnc(Nc4ccc(F)c(Cl)c4)c3n2)CC1	24	x	0%	45µM*
Cc1cccc(C(=O)NCCc2nc3ccccc3n2Cc2ccc(Cl)cc2)c1	17	0%	-24%	-4%
Cc1ccc(OCCn2c(CCNC(=O)c3ccc(Cl)cc3)nc3ccccc32)cc1	x	x	x	-28%
FC(F)(F)c1cccc(Nc2nc3nonc3nc2Nc2ccc(Cl)cc2)c1	-23	10µM*	u	9%
CC1(C)CC[C@]2(C(=O)O)CC[C@]3(C)C(=CCC4[C@@]5(C)CC[C@H](O[C@@H]6O[C@H](CO)[C@@H](O)[C@H](O)[C@H]6O[C@@H]6O[C@H](CO)[C@@H](O)[C@H](O)[C@H]6O)[C@@](C)(CO)C5CC[C@]43C)[C@@H]2C1 (some centres not stated)	x	x	1%[20.6 µM]	16%[12.6 µM]
CC1=C[C@@H]2[C@H]3[C@@H]4O[C@@](C)(CC[C@H]4O)[C@H]3CC(=O)[C@]23C(=O)N[C@@H](CC(C)C)[C@@H]3[C@@H]1C	x	x	0%[53.3 µM]	13%[29.8 µM]
O=C(Nc1ccc(F)cc1)c1ccc(Cn2nc(N3CCN(c4ccccc4)CC3)ccc2=O)o1	-2	i	-26%	-6%
O=C1NCc2nc3ccccc3c(=O)n2C1Cc1c[nH]c2ccccc12 (configuration not stated)	x	x	1%[53.3 µM]	7%[29.8 µM]
COc1cc(NC(=O)c2nnn(Cc3ccc(F)cc3)c2N)cc(OC)c1	79*	i	2%	9%
Cc1ccc(C)c(S(=O)(=O)NCCc2csc(-c3ccc(Cl)cc3)n2)c1	74*	-10%	u	23%
O=C(CCS(=O)(=O)c1nc(-c2cccs2)cc(C(F)(F)F)n1)Nc1ccc(Br)cc1	-43	3.2µM*	3%	8%
CC(C)c1ccc(OCC(=O)Nc2c(Cl)ccc3nsnc23)cc1	45	-7%	-17%	u
Cc1cc(C)cc(Nc2nc3ccccc3n3cnnc23)c1	-16	5%	-6%	6%
CC(C)(C)c1ccc(NC(=O)c2cccs2)cn1	x	x	x	-1%
Cc1cc(C)cc(N(CC(=O)Nc2ccc(C(F)(F)F)cc2)S(=O)(=O)c2c(C)[nH]c(=O)[nH]c2=O)c1	112*	1%	-12%	-10%
CC1(C)OB(c2ccc(O)c3ncc(N4CCNCC4)cc23)OC1(C)C	x	x	x	79µM*
O=C1c2[nH]nc(-c3ccc(F)cc3)c2C(c2ccccc2F)N1c1ccccc1 (configuration not stated)	108*	u	-22%	4%
CC(C)c1ccc(NC(=O)c2cc(S(=O)(=O)NCCc3ccccc3)ccc2F)cc1	-4	-20%	u	5%
CCOC(=O)N1CCN(c2ncc3c(n2)CC(c2ccc(Cl)cc2)CC3=O)CC1 (configuration not stated)	11	i	u	-2%
NS(=O)(=O)c1ccc(CCNC(=O)c2nc(SCc3ccccc3F)ncc2Cl)cc1	83*	-2%	6%	-3%
Clc1cccc(N2CCN(c3ncnc4c3nc3n4CCCC3)CC2)c1	13	i	-25%	50µM*

High-throughput results deposited in PubChem BioAssay by National Center for Advancing Translational Sciences (NCATS).
